# Measurements taken from PubChem BioAssay (EPA / NIEHS).
# Inconclusive results are not listed. Activity calls are given as the source filed them. How the source made its calls: active means hit-call score of the fitted dose curve at least 0.9, where 1 is the maximum; inconclusive means response in the unintended direction; inactive means score below 0.9.
# Assay: ACEA_AR_antagonist_AUC_viability: ACEA Biosciences xCELLigence Real-Time Cell Analysis on Androgen Receptor Antagonism for Viability (AID 2283776);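 further: area under impedance growth curve at 80 h after dosing as viability; hits lower the growth signal relative to DMSO meaning cytotoxicity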
# Experimental: ACEA_AR_antagonist is a cell-based, single-readout assay that uses 22Rv1, a human prostate cancer cell line, with measurements taken at 80 hours after chemical dosing in a 384-well plate, although TO5 and TO6 (mc0.srcf) used a 96-well plate. Differences in plate size can be ignored given data normalization.ACEA_AR_80hr is one of two assay component(s) measured or calculated from the […] assay. It is designed to make measurements of real-time cell-growth kinetics, a form of growth reporter, as detected with electrical impedance signals by Real-Time Cell Electrode Sensor (RT-CES) technology.Data from the assay component ACEA_AR_antagonist_AUC_viability was analyzed in the positive analysis fitting direction relative to DMSO as the negative control and baseline of activity. Using a type of growth reporter, loss-of-signal activity can be used to understand changes in the viability. Furthermore, this assay endpoint can be referred to as a secondary readout, because this assay has produced multiple assay endpoints where this one serves a viability function. To generalize the intended target to other relatable targets, this assay endpoint is annotated to the cell cycle intended target family, where the subfamily is cytotoxicity.
# The xCELLigence system Multi-E-Plate stations were used to measure the time-dependent response to chemicals. Each compound was tested in an eight-point, 1:4 serial dilution series starting at a maximum final concentration of 100 uM. A maximum starting concentration of 0.5% DMSO was present in the 100 uM chemical samples and was diluted along with the test article dilution series. The screen was performed in biological duplicate using two separate, 96-well, E-Plates 96 for each dilution series (n = 2). Positive controls (MG132 and testosterone) and a negative control (assay media) were tested in quadruplicate on each testing plate. Then, 0.5% and 0.125% DMSO were tested in duplicates in each plate to serve as solvent controls for the 2 highest concentrations of testing compounds: 100 uM and 25 uM. Reference compounds were tested with 8 concentrations with 1:5 serial dilutions. All screening was carried out by ACEA Biosciences, Inc. (San Diego, CA). 22Rv1 cells purchased from ATCC were maintained in media supplemented with 10% fetal bovine serum (FBS). Before screening, 22Rv1 cells were preconditioned in assay medium. Cells were then detached and seeded in E-Plates 96 in assay medium. After overnight monitoring of growth once every hour, compounds were added to […] cells and remained in the medium until the end of the experiment. Cellular responses were then recorded once every 5 min for the first 5 h, and once every hour for an additional 100 h.
SMILES,outcome,AC50
O=C1NC2NC(=O)NC2N1 (stereo not given),inactive,
Nc1ccc2cc(S(=O)(=O)O)cc(O)c2c1N=Nc1ccccc1C(F)(F)F,inactive,
CCCCCC(C)=O,inactive,
Cc1cc(=O)oc2cc(N(C)C)ccc12,,0.177 µM (active)
CC(C=O)Cc1ccc(C(C)(C)C)cc1 (stereo not given),inactive,
CCCCOC(=O)CCCCCCCC(=O)OCCCC,inactive,
CCCOCCO,inactive,
COC(=O)c1ccc(C)cc1C1=NC(C)(C(C)C)C(=O)N1 (stereo not given) (tested in a mixture with another compound),inactive,
[O-]n1ccccc1=S.[O-]n1ccccc1=S.[Zn+2],,22.9 µM (active)
CCCCCCCC/C=C\CCCCCCCC(=O)OCC,inactive,
OCC(O)c1ccccc1 (stereo not given),inactive,
C#CC(C)(O)CC(C)C (stereo not given),inactive,
CC1CC(O)CC(C)(C)C1 (stereo not given),inactive,
OCCc1ccccc1,inactive,
CCc1cc(Cc2cc(CC)cc(C(C)(C)C)c2O)c(O)c(C(C)(C)C)c1,,22.9 µM (active)
COc1ccccc1N=Nc1c(S(=O)(=O)O)cc2cc(S(=O)(=O)O)cc(NC(C)=O)c2c1O,inactive,
Cc1ccc(S(N)(=O)=O)cc1,inactive,
O=C1OC(=O)c2c(Cl)c(Cl)c(Cl)c(Cl)c21,inactive,
CC(C)CCCCCCCCCCCCCCC(=O)O,inactive,
Clc1ccc(C(c2ccccc2Cl)C(Cl)Cl)cc1 (stereo not given),inactive,

SMILES,outcome,AC50
CCOC(=O)C1OC1c1ccccc1 (stereo not given),inactive,
C=C(C)[C@@H]1CC=C(C)C(=O)C1,inactive,
CC1CCC(C(C)C)C(O)C1 (stereo not given),inactive,
C=CC(=O)OCCCC,inactive,
CN1C(=O)c2ccccc2C1=O,inactive,
O=[N+]([O-])c1ccc(O)cc1C(F)(F)F,,12.9 µM (active)
CCCC(C)=O,inactive,
CS(C)=O,inactive,
CN(C)c1cccc(O)c1,inactive,
O=C(O)c1ccc(O)cc1,inactive,
O=c1c(O)c(-c2ccc(O)cc2)oc2cc(O)cc(O)c12,,4.77 µM (active)
O=Cc1ccccc1S(=O)(=O)O,inactive,
CCCCCCCCSCCO,inactive,
C[Si](C)(C)O[Si](C)(C)C,inactive,
COS(=O)(=O)O,inactive,
CCCCCCCCCCCCCCN(CCO)CCO,,28.4 µM (active)
Nc1ccc(N)c2c1C(=O)c1ccccc1C2=O,,12.7 µM (active)
CCc1cc(C(C)(C)C)c(O)c(C(C)(C)C)c1,inactive,
CCc1ccc(O)cc1,inactive,
CCCCCCCCc1ccc(S(=O)(=O)O)cc1,inactive,
